From PubChem BioAssay (NCI)
Compounds without any hit were thinned out: in the full panel of roughly 83,000, 20% have a hit.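 Each cell line was grown in a 96-well plate and treated with one concentration of compound for 48 hours. Values below 10 were considered active.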 Values without a mark were called inactive. Active and inactive are the calls of the source.

Tests used:
Experiment in all cases: NCI-60 one-dose screen, 48 h (100 = growth as untreated, 0 = no growth, -100 = all killed)
Details in all cases: 10 µM unless noted
HCT-15 colon = test system: HCT-15 colon
HT29 colon = test system: HT29 colon
SNB-75 CNS = test system: SNB-75 CNS
SNB-19 CNS = test system: SNB-19 CNS
U251 CNS = test system: U251 CNS
PC-3 prostate = test system: PC-3 prostate
SK-MEL-5 melanoma = test system: SK-MEL-5 melanoma
UACC-62 melanoma = test system: UACC-62 melanoma
LOX IMVI melanoma = test system: LOX IMVI melanoma
SK-MEL-28 melanoma = test system: SK-MEL-28 melanoma
SK-MEL-2 melanoma = test system: SK-MEL-2 melanoma
EKVX NSCLC = test system: EKVX NSCLC
SN12C renal = test system: SN12C renal
UO-31 renal = test system: UO-31 renal
ACHN renal = test system: ACHN renal
CAKI-1 renal = test system: CAKI-1 renal
A498 renal = test system: A498 renal
CCRF-CEM leukemia = test system: CCRF-CEM leukemia
MOLT-4 leukemia = test system: MOLT-4 leukemia
TK-10 renal = test system: TK-10 renal

Structure (SMILES)	growth (HCT-15 colon)	growth (HT29 colon)	growth (SNB-75 CNS) [%]	growth (SNB-19 CNS)	growth (U251 CNS) [%]	growth (PC-3 prostate) [%]	growth (SK-MEL-5 melanoma)	growth (UACC-62 melanoma) [%]	growth (LOX IMVI melanoma) [%]	growth (SK-MEL-28 melanoma) [%]	growth (SK-MEL-2 melanoma) [%]	growth (EKVX NSCLC) [%]	growth (SN12C renal) [%]	growth (UO-31 renal) [%]	growth (ACHN renal) [%]	growth (CAKI-1 renal) [%]	growth (A498 renal)	growth (CCRF-CEM leukemia) [%]	growth (MOLT-4 leukemia)	growth (TK-10 renal) [%]
Cc1ccc(C)c2c1C(=O)OC2=O	101%	93.1%	91.2	107%	104	97.7	102%	101	98.4	92.9	84.6	105	97.9	79.1	98.8	99.4	101%	102	3.4% (active)	
Cc1ccc(/C(=N\N=C(N)N)c2ccccc2)cc1	-4.22% (active)	3.12% (active)	28.5	9.71% (active)	12.7	14.1	-13.4% (active)	20.7	28.3	64.4	71.3	34.3	26.9	24.8	20.4	41.2	20.1%	14	13.3%	
N#Cc1cccc(-c2nc3ccccn3c2NCCN2CCOCC2)c1	105%	92.8%	71.1	100%	98.2	89.5	104%	95.5	92.5	107	100	104		73.3	98.3	85.1	99.1%	92.5	96.5%	101
CCCCNCC(=O)Nc1ccc(C(=O)OCC)cc1	91.5%	86.7%	108	103%	101	71.8	101%	95.3	103	115	93	98.3	104	91.8			101%	79.4	80.7%	
Nc1c(-c2nc3ccccc3c(=O)[nH]2)nnn1-c1ccc(Cl)cc1	93.1%	68.7%	24.7	76%	74.6	85.3	92.6%	99.1	107	81.1	96.3	103	95.4	48	87	70.2		90.2	87.7%	
Cc1ccc(NSc2ccccc2[N+](=O)[O-])cc1	27%	5.05% (active)	10.1	38.1%	21.1	18	13.6%	28.6	35	63.7	23.5	50.1	40.3	33.1	50.4	34.2	6.22% (active)	12.4	29.5%	
CCN(CCO)CC(=O)c1cc(Cl)cc(Cl)c1Cl	101%	81.8%	95.3	105%	101	84	105%	98.3	99.6	111	92.4	105	100	93.5			102%	82.9	90.5%	86.7
O=C1C(Cl)C(c2ccccc2Cl)N1n1cnnc1 (stereo not drawn)	101%	103%	74	93%	99.6	88	97.3%	94.7	91.4	96.4	102	99.8		83.3	96.8	85.6	93.9%	98.6	101%	102
